# Measured values as given in ChEMBL document CHEMBL4513146, “CO-ADD screening of Karazin Kharkiv National University (Ukraine) compounds”.
# Potency and affinity values are given separately.
# What was measured:
# [1] = tested on: Staphylococcus aureus; conditions: Concentration 32 ug.mL-1;; ASSAY_TEST Inhibition of Bacterial Growth; detection method Absorption (OD600); MEDIA CAMHB; plate type 384well; NBS; CORNING #3640; time 18 hr
# [2] = tested on: Escherichia coli; conditions: Concentration 32 ug.mL-1;; ASSAY_TEST Inhibition of Bacterial Growth; detection method Absorption (OD600); MEDIA CAMHB; plate type 384well; NBS; CORNING #3640; time 18 hr
Structure (SMILES),Inhibition [1] [%],Inhibition [2] [%]
COc1ccc(NC(=O)Cn2nc3c(Sc4ccccc4)nccn3c2=O)cc1,7.67,-3.96
Cc1ccc(C)c(-c2cc3c4nnc(SCC(=O)Nc5cccc(Br)c5)n4ccn3n2)c1,0.42,-9.35
CC(C)Cn1c(=O)c2sccc2n2c(=O)n(Cc3ccc(Br)cc3)nc12,2.7,-6.62
COc1ccc(C(=O)CSc2nnc3c(=O)n(-c4ccc(F)cc4)ccn23)cc1,13.68,-0.44
Cc1ccc(-n2ccn3c(SCC(=O)N4CCN(c5ccc(F)cc5)CC4)nnc3c2=O)cc1C,15.71,-2.64
COc1ccc(-c2cc3c4nnc(SCC(=O)Nc5cc(Cl)ccc5C)n4ccn3n2)cc1,-1.91,-8.79
COc1cccc(-c2noc(Cn3nc4ccc(-c5ccc(C)c(C)c5)nn4c3=O)n2)c1OC,6.16,-3.11
COc1cccc(Oc2nccn3c(=O)n(CC(=O)NCc4cccs4)nc23)c1,7.35,-2.75
COc1ccc(Cl)cc1NC(=O)CSc1nnc2c(=O)n(-c3ccc(C)c(C)c3)ccn12,15.8,-1.54
Cc1cccc(Oc2nc3ccccc3n3c(=O)n(CC(=O)NCc4ccco4)nc23)c1C,3.87,-6.2
CCc1nnc2c(SCC(=O)Nc3ccc(C(=O)OC)cc3)nc3ccccc3n12,1.34,-1.9
Cc1ccccc1Oc1nccn2c(=O)n(CC(=O)Nc3ccc(Cl)c(Cl)c3)nc12,7.54,-4.77
COc1cccc(CN(c2ccc(F)cc2)S(=O)(=O)c2ccc3nnc(C)n3c2)c1,-1.25,-6.02
Cc1c(Cl)cccc1-n1ccn2c(=O)n(Cc3cccc(Cl)c3)nc2c1=O,7.64,-4.76
CC(C)c1nnc2c(=O)n(CC(=O)Nc3ccc(C#N)cc3)c3ccccc3n12,-0.41,-7.65
CC(C)c1ccc(NC(=O)Cn2nc3c(N4CCCC4)nccn3c2=O)cc1,2.8,-0.46
CCOc1ccccc1NC(=O)Cn1nc2c(Sc3ccccc3)nccn2c1=O,-2.46,-5.85

Structure (SMILES),Inhibition [1] [%],Inhibition [2] [%]
COc1cccc(-n2ccn3c(SCc4cccc(C(F)(F)F)c4)nnc3c2=O)c1,7.34,-9.08
CCCCOc1ccc(-c2cc3c4nnc(SCC(=O)Nc5ccc(F)cc5)n4ccn3n2)cc1,2.53,-6.79
CCOc1ccccc1NC(=O)Cn1c(=O)c2nnc(C(C)C)n2c2ccccc21,15.38,5
Cc1[nH]c2ccccc2c1C(=O)CSc1nnc2c(=O)n(-c3ccc(Br)cc3)ccn12,-0.76,-11.28
O=C(CSc1nnc2c(=O)n(-c3ccc(F)cc3)ccn12)N1CCN(c2ccc(F)cc2)CC1,9.4,-2.88
NC(=O)CSc1nnc2c(=O)n(-c3ccc(F)cc3)ccn12,22.03,3.06
CSc1ccc(CNC(=O)CCc2nnc3c(N4CCCCC4)nc4ccccc4n23)cc1,14.53,2
COc1ccc(-c2cc3c4nn(CC(=O)Nc5ccc(OC)c(Cl)c5)c(=O)n4ccn3n2)cc1,-2.49,-6.71
Cc1ccc(Cl)cc1NC(=O)Cn1nc2c(N3CCOCC3)nc3ccccc3n2c1=O,-1.67,-9.52
Cc1cc(C)cc(N(Cc2ccccc2)S(=O)(=O)c2cccn3cnnc23)c1,-25.73,-13.66
COc1ccccc1N1CCN(C(=O)Cn2nc3c(Sc4cccc(C)c4)nccn3c2=O)CC1,5.8,-4.78
CCN(CCCNC(=O)CCc1nnc2ccc(-c3ccccc3)nn12)c1ccccc1,5.66,4.87
Cc1ccc(-c2ccc3nn(Cc4ccc(F)cc4Cl)c(=O)n3n2)cc1C,8.63,-0.58
Cc1nnc2c(SCC(=O)Nc3ccc4c(c3)OCCO4)nc3ccccc3n12,5.53,3.38
COc1ccc(CNC(=O)CSc2nnc3c4cc(-c5ccc(OC)cc5)nn4ccn23)cc1,4.43,0.23
COc1cccc(NC(=O)Cn2nc3c(Oc4ccccc4)nccn3c2=O)c1,0.03,-5.32
